# Assay outcomes (PubChem)
# Only some compounds are listed: those with a hit (about 5.9% of all), similar ones and a draw of the others.
# rTrxR1 inhibitor: rat TrxR1 inhibition; O89049; recombinant rTrxR1, NADPH fluorescence consumption, selenite substrate; Potency, µM (highest dose often 114 µM), usual class: inhibitors; 1% of 390,000 active; note: nearly all actives have a fitted effect of over 65% in size
# Target sequence (O89049 whole entry, looked up): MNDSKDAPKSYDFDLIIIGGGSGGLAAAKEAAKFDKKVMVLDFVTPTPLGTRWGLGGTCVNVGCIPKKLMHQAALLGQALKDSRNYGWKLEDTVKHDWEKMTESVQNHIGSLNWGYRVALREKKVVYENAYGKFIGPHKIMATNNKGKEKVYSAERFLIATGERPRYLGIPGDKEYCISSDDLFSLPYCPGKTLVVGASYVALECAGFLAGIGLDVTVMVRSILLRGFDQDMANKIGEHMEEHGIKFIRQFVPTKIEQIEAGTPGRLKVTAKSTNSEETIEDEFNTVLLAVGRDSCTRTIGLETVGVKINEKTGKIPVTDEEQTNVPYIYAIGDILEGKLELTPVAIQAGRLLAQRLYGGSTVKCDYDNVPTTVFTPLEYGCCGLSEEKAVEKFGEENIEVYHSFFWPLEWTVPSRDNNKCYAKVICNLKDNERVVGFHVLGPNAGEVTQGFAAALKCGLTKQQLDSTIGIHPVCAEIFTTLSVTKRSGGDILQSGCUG
#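 Rat TrxR1 (90 nM in the dispensed reagent) was pre-reduced with 400 uM NADPH for 5 min at room temperature, then incubated with compound for 15 min. After 400 uM selenite was added, NADPH fluorescence (Ex 340/Em 450 nm) was followed for 8 min.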
# GALK inh: inhibitors of human galactokinase | Purified GALK, Kinase-Glo residual ATP luminescence | P51570 | 0.007% of 270,000 active | Potency, µM (titrated, usually from 57.5 µM), hits mostly inhibitors
#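 ATP-depletion format; final 35 uM ATP, 100 uM D-galactose, 5 nM enzyme; pH 8.0 HEPES/Mg2+ buffer; 60 min RT; luminescence read 10 min after detection reagent.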
# FBPA coupling cs: coupling enzyme interference in Giardia aldolase counter-screen; 0.67% of 290,000 active; coupling enzyme system counterscreen, AmpLite Red fluorescence; activity change, negative = inhibition, % at 58.2 µM, hits read low; in the data active = activity change below about -30%
#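 Compounds tested against the coupling enzymes alone at 57.5 uM final; readout was AmpLite Red fluorescence (525/598 nm) after 20 min at RT.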
# VP16 counter: counter-screen for ROR gamma inhibitors: Gal4-VP16 reporter. Drosophila S2 Gal4-VP16 UAS-luciferase, luminescence, 20 h. 3.5% of 310,000 active. Potency, µM (doses to about 53.6 µM), hits mostly inhibitors;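 note: Gal4-VP16 expression switched on by copper sulfate through the metallothionein promoter; nearly all actives have a fitted effect of over 50% in size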
# RORgamma inh: blocks mouse ROR gamma transcriptional activity; P51450; 5.4% of 310,000 active; Potency, µM (highest dose often 53.6 µM), most hits filed as inhibitors; Drosophila S2 Gal4-RORgamma UAS-luciferase reporter, 20 h; AID 2551; note: nearly all actives have a fitted effect of over 60% in size
#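 Luminescence from a UAS-regulated Photinus luciferase reporter in stably transfected Drosophila Schneider cells is measured; decreased signal marks ROR gamma inhibition. Fusion expression is induced by 700 uM copper sulfate for 20 hr.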
# TrxR1 substrate: is turned over as a substrate by rat TrxR1 | AID 588456 | purified TrxR1 substrate turnover, NADPH consumption readout | Potency, µM (doses to about 114 µM) | 0.01% of 390,000 active | O89049; note: nearly all actives have a fitted effect of over 50% in size
#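 Rat TrxR1, dispensed at 90 nM, was prereduced with 400 uM NADPH (final) for 5 min at ~22 deg C, then incubated with compound 15 min before 400 uM selenite. A first-read NADPH fluorescence drop versus no-compound background flagged substrates.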
# Numbers stand for hits; 0 = inactive; ? = inconclusive; - = no result shown; [ ] = remark or other dose. Unless noted, calls come from the whole dose curve; as a rule, active = well fitted curve in the direction sought with a large enough effect; inconclusive = small, poorly fitted or top-dose-only effect, or another doubt; inactive = no such curve, though single readings can be large; an effect the other way counts as inactive or inconclusive.
SMILES,rTrxR1 inhibitor,GALK inh,FBPA coupling cs,VP16 counter,RORgamma inh,TrxR1 substrate
N#Cc1cnn(-c2nc3sc4c(c3c(=O)[nH]2)CCCC4)c1N,0,0,0,0[0.365 µM],2.8µM,0
CCc1ccccc1NC(=O)Cn1c(C(=O)OC)cc2oc(C)cc21,0,-,-,-,-,0
COc1ccc(CCN2C(=O)C3C4C=CC(C3C2=O)C2C(=O)N(CCc3ccc(OC)c(OC)c3)C(=O)C42)cc1OC (stereo not given),0,0,0,8.91µM,0,0
Cc1oc(-c2ccccc2Cl)nc1CSCC(=O)O,0,0,0,7.9µM,0,0
O=C(O)CCCCCNC(=O)/C(=C\c1ccco1)NC(=O)c1ccco1,0,0,0,0,0[1.91 µM],0
CCC(=O)Nc1cccc(-c2ccc(N3CCCCC3)nn2)c1,0,0,0,2.8µM,2.5µM,0
CSc1nc(=NC(C)=O)ss1,0,0,0,0,3.2µM,0
COc1ccc(Cc2nnc(N/N=C/c3ccc(O)cc3)[nH]c2=O)cc1OC,0,0,0,3.98µM,2.24µM,0
CCc1nnc(NC(=O)CCc2ccc(C)o2)s1,0,0,0,0,?,0
O=C(/C=C/c1ccccc1)Nc1cccc(C(=O)O)c1,0,0,0,5.6µM,4µM,0
COc1cccc(CC(=O)N2CCCC(CO)(Cc3ccc(F)cc3F)C2)c1 (stereo not given),0[2.29 µM],0,0,0,0,0
Cc1ccc(Sc2ccc(N3CCCC(C(=O)Nc4ccc(F)cc4F)C3)nn2)cc1 (stereo not given),0,-,-,-,-,0
O=C(Nc1ccc(NC(=O)c2ccco2)c(Cl)c1)c1ccc2c(c1)OCCO2,0,0,0,?,?,0
COc1ccc(CCNC(=S)Nc2cccc3ccccc23)cc1,0,0,0,11µM,5µM,0
O=[N+]([O-])c1ccc(/C=N/Nc2nc(N3CCCCC3)nc(N3CCCCC3)n2)cc1,0,0,0,0,0,0
Oc1ccc2ccccc2c1C=Nc1ccc(Cl)cn1,0,0,-46,0,?,0
COc1ccc(NC(=S)N(CCCN2CCOCC2)Cc2cn(C)c3ccccc23)cc1,0,0,0,?,?,0
CCc1ccc(-c2nc(NC(=S)NC(=O)c3cccs3)sc2C)cc1,0,0,0,3.2µM,?,0
CC(C)(C)c1ccc(/C=N/NC(=S)Nc2cccnc2)cc1,-,0,0,1.3µM,0.18µM,-
CCOC(=O)c1c(C)n(-c2ccc(OC)cc2)c2ccc(OC(=O)COc3ccccc3)cc12,0,-,-,-,-,0
Cc1cccc(-n2ccnc2SCC(=O)Nc2ccc3c(c2)OCO3)c1,0,-,-,-,-,0
COc1ccc(C(=O)NNC(=S)NC2CCCCC2)cc1OC,0,0,0,?,7.9µM,0
CC12CCC(C/C1=N\N=C1\NC(=O)/C(=C\c3cccc(Br)c3)S1)C2(C)C (stereo not given),0,0,0,11µM,10µM,0
COc1ccc(CCNS(=O)(=O)c2ccc3c(c2)CC(C)N3C(=O)C2CCC2)cc1OC (stereo not given),0,-,-,-,-,0
C1=Cc2ccccc2/C1=C\c1ccc2c(c1)OCO2,0,-,-,-,-,0
SMILES,rTrxR1 inhibitor,GALK inh,FBPA coupling cs,VP16 counter,RORgamma inh,TrxR1 substrate
CCOc1ccc2c(c1)[nH]c(=S)n2C,?,0,0,?,8.91µM,0
O=C(CSc1ccccn1)Nc1nonc1[N+](=O)[O-],0,0,-,5µM,5.6µM,0
O=C(CN1C(=O)C2CCCCC2C1=O)N1CCN(c2ccccc2)CC1 (stereo not given),0,0,0,0,?,0
Cn1c(CN2CCN(c3ccccc3NS(C)(=O)=O)CC2)nc2ccccc21,0,0,0,0,0,0
O=C(Nc1nccs1)c1cc(-c2ccccn2)nc2c(Cl)cccc12,0,0,0,6.3µM,5µM,0
O=C(NCc1n[nH]c(=S)n1-c1cccc(Cl)c1)c1cccs1,0,0,0,0,0,0
CCC(=O)N1CCN(c2ccc(NC(=O)c3ccc([N+](=O)[O-])o3)cc2)CC1,0,0,0,0,0,0
Cc1ccc(Nc2nnc(SCC(=O)c3ccc(Br)s3)s2)c(C)c1,0,0,0,?,35µM,0
Cc1cc(C)nc(SCC(=O)N/N=C/c2cc(C)n(-c3ccccc3C)c2C)n1,0,-,0,0,0,0
CC(C)N(C(=O)Cn1c(SCC(=O)NC2CC2)nc2ccccc21)C(C)C,0,0,0,0,0,0
Cc1cccc(NC(=O)C2CC(=O)n3cnnc3S2)c1 (stereo not given),7.1µM,0,0,?,?,0
CCC(CC)NC(=O)c1oc2ccccc2c1COc1ccccc1,0,0,0,28.2µM,?,0
COc1cc(/C=N/NC(=S)Nc2cccnc2)cc(OC)c1OC,0[11.4 µM],0,0,0,0,0
Cc1cc(C(=O)COC(=O)c2ccc[nH]c2=O)c(C)n1-c1ccc(Br)cc1,0,0,0,0.4µM,0,0
Fc1ccc2[nH]c3c(NCc4ccccc4)ncnc3c2c1,0,0,0,5.6µM,?,0
CCCN(CC(=O)Nc1ccc(F)c(F)c1F)C(=O)Cn1c(=O)cnc2ccccc21,0,-,-,-,-,0
O=C(Nc1nnc(-c2cccnc2)o1)c1ccccc1Cl,0,0,0,?,8.9µM,0
CC1S/C(=N/N=C/c2cccc([N+](=O)[O-])c2)NC1=O (stereo not given),0,0,0,0,0,0
CCOC(=O)N1CCN(c2ccnc3cc(Cl)ccc23)CC1,0,0,0,0,0,0[0.0914 µM]
COc1cccc(CN2CCN(C(=O)c3ccc(-c4ccccc4)cc3)CC2)c1OC,0,0,0,0,0,0
CCCCCn1c(=O)c2c(nc3n2CCN3c2ccc(Br)cc2)n(C)c1=O,0,-,-,-,-,0
O=C(O)c1ccccc1-c1ccccc1C(=O)NCc1ccco1,?,0,0,0,0,0
CC(C)Oc1ccc(/C=C(/NC(=O)c2ccccc2)C(=O)NC(Cc2ccccc2)C(=O)O)cc1 (stereo not given),0,0,0,0,0,0
NC(=O)c1cc(N2C(=O)C=CC2=O)ccc1Cl,1µM,0,0,7.1µM,7.1µM,0
CCCS/C(N)=N/N=C/c1cc(C)ccc1O,0,0,0,2µM,0.89µM,0
CCCCCC(=O)NNC(=S)NC(=O)c1ccccc1[N+](=O)[O-],0,0,0,0,?,0
